Results published in publication PMC4552634, “A New Set of Chemical Starting Points with Plasmodium falciparum Transmission-Blocking Potential for Antimalarial Drug Discovery” (PLoS ONE, 2015).
The whole screen tested about 13,000 compounds, of which about 3,200 (25%) showed an effect of 50% or more. The list shows a part of the results.

tested on: P. falciparum stage V gametocytes; design: BacTiter-Glo ATP luminescence viability of purified stage V gametocytes in 384-well plates, per cent inhibition versus DMSO; conditions: 48 h, 5 µM; inhibitor

Structure (SMILES) | % Inhibition [%]
COc1ccc2c(c1)c(C1CCN(CCCCNC(=O)c3ccc(-c4ccc(C(F)(F)F)cc4)cc3)CC1)cn2C(C)C [TCMDC-138801] | 16.06
Cc1cc(O)c(CN(C)Cc2ccc3c(c2)OCCO3)cc1C(C)C [TCMDC-124884] | 16.52
COC(=O)c1ccccc1N1CCN(CCCCNC(=O)c2ccc(NC(=O)c3cc(Cl)cc(Cl)c3)cc2)CC1 [TCMDC-138235] | 7.414
Cl.NC(=O)c1cnc2cc(-c3ccoc3)ccc2c1Nc1ccc(NC(=O)Nc2ccccc2Cl)cc1 [TCMDC-135442] | 70.72
O=C(C1CCN(C(c2ccccc2)c2ccc(Cl)c(Cl)c2)CC1)N1CC=CC1 (stereo not shown) [TCMDC-135516] | -15.6
CC(=O)Nc1nc(C(=O)Nc2ccc(-c3cccc(-c4nc5ccc(F)cc5[nH]4)c3)cc2)cs1 [TCMDC-137122] | -21.41
CCCNCc1ccc(-c2ccc(CN(CCOC)C(=O)c3ccco3)cc2)nc1 [TCMDC-141535] | 89.84
Cc1cnc2ccc(NS(=O)(=O)c3ccc4c(Cl)cccc4c3)cc2c1N1CCNCC1 [TCMDC-139558] | 37.46
Cc1sc2nc(CSc3ccccc3)nc(N3CCN(CC(=O)N4CCCC4)CC3)c2c1C [TCMDC-125052] | -14.62
COc1ccc(CNCc2ccsc2)cc1-c1ccc(S(=O)(=O)NCCN2CCCC2)c(C)c1 [TCMDC-132225] | 105.9
Clc1ccc2c(NCc3ccccc3)ccnc2c1 [TCMDC-125506] | -30.27
Cc1c(Cl)cccc1S(=O)(=O)Nc1cccc(CCN2CCC(N3CCCCC3)CC2)c1 [TCMDC-134064] | 56.09
CN(C)CCCn1c(C(=O)OC(c2ccccc2)c2ccccc2)cc2cc(OCc3ccccc3)ccc21 [TCMDC-138114] | 99.58
CC[C@H](C)CNC(=O)c1cncc(-c2ccc(CN(C)C3CCN(C)CC3)cc2)c1 [TCMDC-134233] | 22.49
COc1cc(CNc2ccc(N3CCCC3)cc2)cc(Cl)c1OC [TCMDC-124518] | 100.8
O=C(c1ccc([N+](=O)[O-])o1)N1CCN(c2ccccc2)CC1 [TCMDC-125833] | 2.332
c1csc(-c2nc(N3CCCC3)ncc2-c2ccsc2)n1 [TCMDC-125373] | 23.84
O=C(Cc1ccc(Cl)cc1)Nc1cc(Cl)ccc1Cn1cnc(N2CCNCC2)cc1=O [TCMDC-134317] | -8.964
Cc1c(F)cc(C(=O)NC2CC2)cc1-c1ccc2c(c1)c(C)nn2S(=O)(=O)c1cccs1 [TCMDC-135260] | 59.41
CC(CCc1ccccc1)NCC(O)c1ccc2c3c(cccc13)C(=O)N2C (stereo not drawn) [TCMDC-131252] | 17.04
CCCN(Cc1nnc(-c2ccco2)o1)C(=O)C1CCN(c2ncc(C(F)(F)F)cc2Cl)CC1 [TCMDC-125335] | -10.32
CN(C)CCOc1ccc2c(=O)cc(CCc3cccc(F)c3F)n(CC(=O)N(C)Cc3ccc(-c4ccc(C(F)(F)F)cc4)cc3)c2c1 [TCMDC-141375] | 124.4

Structure (SMILES) | % Inhibition [%]
COCCNc1nc(N2CCC(CNC(=O)c3ccc(-c4ccc(C(=O)N(C)C)cc4C)cc3)CC2)nc2cc(OC)c(OC)cc12 [TCMDC-138729] | 5.197
COc1ccc(CN2CCCN(Cc3cccc(NC(=O)c4cc5ccccc5s4)c3)CC2)cc1 [TCMDC-141867] | -63.54
Cc1onc(-c2ccc(Cl)cc2)c1-c1ccnn1S(=O)(=O)c1ccc(Cl)cc1 [TCMDC-123770] | 63.51
O=C(c1ccc(Cl)cc1)C1CCCN(C2CCN(CCc3ccccc3)CC2)C1 (stereo not drawn) [TCMDC-124655] | -36.02
Cc1cc(-c2ccc(CNCc3ccc(F)cc3)cc2)ccc1S(=O)(=O)NCCN1CCCC1 [TCMDC-132291] | 38.43
O=C(CC1SC(N2N=C(c3cccs3)CC2c2ccccc2)=NC1=O)Nc1ccc(Cl)cc1 (stereo not shown) [TCMDC-124762] | 14.18
CC1CCN(Cc2c(O)ccc3c(CN4CCC(C)CC4)c(O)ccc23)CC1 [TCMDC-137584] | -14.01
COc1ccc(Nc2nccc(-c3ccc4c(-c5ccsc5)cnc(N)c4c3)n2)cc1 [TCMDC-135552] | 9.815
CC1(C)N=C(N)N=C(N)N1OCCCc1cc(Cl)c(Cl)cc1Cl [TCMDC-131696] | 1.916
O=C(Nc1cccc(C(F)(F)F)c1)c1cccc(S(=O)(=O)NCC2CCN(CC3CCCCC3)CC2)c1 [TCMDC-133684] | -26.22
COc1ccc(NC(=O)[C@H](Cc2ccccc2)Nc2cc(C)nc(NCCc3ccccn3)n2)cc1 [TCMDC-134746] | 109.1
Oc1cccc(-c2nc(-c3cccc(I)c3)c(-c3ccc(-c4nc(-c5cccc(O)c5)[nH]c4-c4cccc(I)c4)cc3)[nH]2)c1 [TCMDC-125665] | 42.71
O=C(N[C@@H](Cc1ccccc1)[C@H](O)CNC1CCCc2ccccc21)c1cc(C2CCCC2)cc(N2CCCC2=O)c1 (stereo partly drawn) [TCMDC-134656] | -0.2102
CC1CN(c2ncc(-c3ccc(CNC4Cc5ccccc5C4)cc3)cn2)CC(C)N1 (stereo not shown) [TCMDC-133769] | 77.63
CCC(=O)Nc1ccc(C(O)CN2CCC3(C=Cc4ccccc4O3)CC2)cc1 (stereo not shown) [TCMDC-124852] | 40
Cc1nc(N)nc(N)c1OCCCOc1cccc(Cl)c1Cl [TCMDC-131369] | -7.285
Cn1ccnc1CCC(=O)Nc1ccc(Cl)cc1C(=O)Nc1ccc(Cl)cc1 [TCMDC-136703] | 12.32
COc1ccc2ncc(C#N)c(CCN3CCC(NCc4ccc5c(c4)NC(=O)CO5)CC3)c2c1 [TCMDC-135645] | -0.6152
CC(C)NCc1ccc(-c2cccc(-c3nc4ccccc4[nH]3)c2)cc1 [TCMDC-132550] | -10.92
CC(C)CCNCc1ccc(OCc2cccc(C(=O)Nc3ccccc3)c2)c(I)c1 [TCMDC-137174] | 28.8
CNCCNCc1cccc(-c2ccc(-c3nc4ccccc4[nH]3)s2)c1 [TCMDC-132823] | 28.05
